Most compounds without a hit are left out; they make up all but 1.1% or so of the library.
NCOA3 inh: inhibits human SRC3 coactivator | inhibition, % at 3.6 µM | HEK293 GAL4-SRC3 luciferase reporter, luminescence | 360,000 compounds, 0.17% hits | Q9Y6Q9;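 active = inhibition above a per-campaign cutoff, the mean of all compounds plus 3 SD, cut at about 60% in these data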;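 also: 0% = DMSO-treated cells and 100% = gossypol-treated cells at 36 µM; higher means less SRC3-driven luciferase light from the GAL4 reporter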
GalR3 antagonist: blocks the human galanin receptor 3 | 360,000 compounds, 0.44% hits | inhibition, % at 3 µM | HEK293 GalR3-CNG cAMP membrane potential fluorescence; galR3 body fused to GalR1 C-terminus | O60755;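 active = inhibition above the screen-wide average plus 3 SD, cut at about 13% in these data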;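 also: forskolin and galanin both at EC90 stimulate the cells; cAMP rise reported by CNG channel membrane potential dye signal; 0% = forskolin plus galanin with DMSO and 100% = forskolin alone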
NCOA2 inhibitor: human SRC2 (NCOA2) inhibition; 370,000 compounds, 0.17% hits; Q15596; HEK293 GAL4-SRC2 luciferase reporter, luminescence; inhibition, % at 9 µM;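 active = inhibition above the mean inhibition of all tested compounds plus 3 SD, set per campaign, cut at about 52% in these data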;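 also: 0% = DMSO treated cells and 100% = cells given Gossypol at 36 µM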
SRC1 inh: inhibitors of human steroid receptor coactivator 1 (SRC1) | Q15788 | HEK293 GAL4-SRC1 luciferase reporter, luminescence | inhibition, % at 3.6 µM | 360,000 compounds, 0.12% hits;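 active = inhibition above the campaign mean plus 3 SD, with each screening campaign given its own cutoff, cut at about 60% in these data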;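 also: 0% = DMSO treated cells and 100% = gossypol at 36 µM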
COUP-TFII inh: inhibitors of human COUP-TFII (NR2F2); HEK293T NGFI-A luciferase reporter, luminescence; inhibition, % at 8.6 µM; 370,000 compounds, 0.7% hits; AID 686940;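 active = inhibition above a per-plate cutoff, mean inhibition of test wells between control levels plus 3 SD, cut at about 38% in these data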;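 also: cells cotransfected with COUP-TFII expression vector driving the NGFI-A reporter; 0% = median of COUP-TF2 test wells and 100% = reporter-only cells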
LRH-1 inv ag: NR5A2 inverse agonism in reporter assay | 360,000 compounds, 0.13% hits | inhibition, % at 3.6 µM | HEK293T StAR-luciferase reporter, LRH-1 transfected, 24 h | O00482;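 active = inhibition above the mean inhibition of all tested compounds plus 3 SD, cut at about 73% in these data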;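 also: 0% = DMSO wells and 100% = reporter-only cells lacking LRH-1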
Gal4-VP16 ctr: counter-screen for COUP-TFII antagonists: inhibitors of VP16 | shares compounds with COUP-TFII inh | HEK293 Gal4-VP16 luciferase reporter, luminescence | inhibition, % at 8.5 µM | 2,500 compounds, 25% hits; in the data active = inhibition above about 13%
NR2F2 inh conf: COUP-TFII (NR2F2) inhibition, confirmation assay; shares compounds with COUP-TFII inh; inhibition, % at 8.5 µM; HEK293 NGFI-A luciferase reporter, luminescence; 2,500 compounds, 45% hits;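 active = mean inhibition over three repeats above a set limit taken from the earlier primary screen, cut at about 38% in these data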;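 also: 100% = cells given the luciferase reporter alone without the COUP-TF2 vector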
* hit, by the source's call; / = not tested or not shown.

SMILES	NCOA3 inh	GalR3 antagonist	NCOA2 inhibitor	SRC1 inh	COUP-TFII inh	LRH-1 inv ag	Gal4-VP16 ctr	NR2F2 inh conf
Cc1ccc(OCC(=O)c2cc(C)n(Cc3cccs3)c2C)c([N+](=O)[O-])n1	37	4	66*	30	61*	14	-6	15
CCCCC(=O)NC(c1cccc([N+](=O)[O-])c1)c1ccc2cccnc2c1O (stereo not drawn)	22	-12	44	25	30	11	/	/
CCCCCN1CCCCC(NC(=O)c2ccc3ccccc3c2)C1=O (stereo not drawn)	/	/	4	/	-6	/	/	/
O=C(NCCN1CCC(Cc2ccccc2)CC1)C1CCCN(S(=O)(=O)c2ccc(Cl)s2)C1 (stereo not drawn)	/	/	28	/	25	/	/	/
COc1cc2c(cc1OC)C(c1ccc(-c3ccc(Cl)c(Cl)c3)o1)=NCC2	31	-1	28	17	51*	23	9	46*
CNc1nc(-c2ccc(OC)cc2)c(-c2ccc(OC)cc2)s1	2	-3	3	10	41*	-2	-17	-13
CCOC(=O)[C@]12CCC=C1N(Cc1ccco1)C(=O)[C@H](CC(=O)NCc1ccc(OC)c(OC)c1)C2	/	-2	-5	/	13	5	/	/
NNC(=O)COc1ccc(F)cc1	-9	0	-6	-16	-1	4	/	/
CCc1ccc(-c2nnn(CCC#N)n2)cc1	-13	-3	-25	-32	-8	-17	/	/
O=C(NCCc1ccc(F)cc1)c1ccc2c(c1)ncn2C1CCCCC1	/	/	-38	/	-7	/	/	/
CN(CCO)c1cccc2c1S(=O)(=O)N(Cc1cn(Cc3ccc(Cl)cc3)nn1)Cc1ccccc1O2	/	/	-7	/	6	/	/	/
CCSc1nc2ccccc2n1C(=O)/C=C/c1ccc(OC)c(OC)c1	24	-2	32	-5	58*	-4	13	67*
CCCOc1ncnc2c1[nH]c1ccccc12	-5	-3	7	-27	40*	-2	-41	-1
Cc1ccc(S(=O)(=O)N2CCN(c3ncnc4sccc34)CC2)cc1C	0	-4	21	33	43*	27	-3	24
Cc1nn(Cc2ccc(Cl)cc2)c(C)c1NC(=O)c1cc(C(C)C)on1	16	-8	-9	16	44*	42	4	22
O=C1c2ccccc2-n2c1nc1ccccc1c2=O	25	-7	-27	-15	24	47	/	/
O=C(c1ccc(C#Cc2ccccc2)cc1)N1CCC(O)CC1	/	/	-51	/	-18	/	/	/
Cc1ccc(/C=C2\SC(=S)N(CCCC(=O)NC3CCCC3)C2=O)cc1	57	1	89*	59	42*	34	12	21
COc1ccc(CNC(=O)O[C@H]2CC[C@@]34CCCN3C(=O)CCC[C@H]4C2)cc1	/	/	/	/	-8	/	/	/
CC(C)N1CCc2c(sc(NC(=O)c3nc4ccccc4s3)c2C(N)=O)C1	23	-5	31	-5	38*	24	-9	6
O=C(NCc1cccc(Cl)c1)c1cccc2c(-c3cccnc3)coc12	-8	-4	13	3	42*	-1	-2	4
CCNc1nc(-c2sc(NC(=O)C(C)(C)C)nc2C)c(-n2cc(-c3ccccc3)nn2)s1	/	-6	13	/	66*	61	2	41*
Cc1ccc(NC(=O)c2cc(C)n(-c3ccccc3)c2C)cc1	66*	-4	56*	65*	70*	68	60*	84*
Cc1ccc(CNC(=O)c2cc3c(C)nc4ccccc4c3o2)cc1	9	/	14	0	48*	33	3	25
O=C(Nc1ccccc1)/C(=C/c1ccccc1)NC(=O)c1ccco1	16	-6	-20	-19	0	-15	/	/
SMILES	NCOA3 inh	GalR3 antagonist	NCOA2 inhibitor	SRC1 inh	COUP-TFII inh	LRH-1 inv ag	Gal4-VP16 ctr	NR2F2 inh conf
N#Cc1ccc(OCC(=O)OCC(=O)Nc2sccc2C(N)=O)cc1	-4	-6	-4	-26	-7	4	/	/
CC(C)(C)OC(=O)NC1CCN(c2nc(-c3ccc(Br)cc3)cs2)CC1	/	/	/	/	39*	/	0	-4
CN(CC(=O)Nc1ccc(Cl)cc1)C(=O)c1cccc(S(=O)(=O)N2CCN(Cc3ccccc3)CC2)c1	-7	-5	20	8	37*	11	1	5
COc1ccc(NC(=O)c2ccc(Cl)c(S(=O)(=O)N3CCc4ccccc4C3)c2)cn1	17	5	6	9	68*	28	-3	18
COc1ccc2c(c1)c(/C=C/c1cc[n+](C)cc1)cn2C	8	-7	-18	7	14	1	/	/
CC(C)(C)c1ccc(S(=O)(=O)N2CCC(c3cn4ccccc4n3)CC2)cc1	/	/	4	/	-10	/	/	/
COc1ccc2c(c1)CNC2CS(=O)(=O)NCCc1ccccc1 (stereo not drawn)	/	/	0	/	6	/	/	/
Cc1ccc(-c2onc(C)c2C)cc1S(=O)(=O)N1CCOc2ccccc21	24	-8	28	0	59*	-3	-3	16
O=C(c1cccc(S(=O)(=O)N2CCN(c3ccccc3)CC2)c1)N1CCCC(C(F)(F)F)C1 (stereo not drawn)	16	-4	-13	21	7	-2	/	/
CCOc1ccc(C(=O)Nc2nc3ccccc3[nH]2)cc1OCC	-29	-6	-9	-14	52*	-26	-82	4
COc1ccc2nc(NC(=O)C3CCN(S(=O)(=O)c4cccs4)CC3)sc2c1	36	0	17	14	48*	22	-5	23
Cc1sc(-c2ccccn2)nc1OC(=O)c1ccc(F)cc1F	33	-10	8	4	38*	10	-16	30
COc1ccc(S(=O)(=O)Nc2ccc(Cc3ccncc3)cc2)cc1OC	20	-9	22	7	29	6	/	/
CC1=NN(c2cccc(F)c2)C(=O)/C1=C/c1ccc(N(C)C)cc1	2	-10	32	-9	11	4	/	/
CN=C1S/C(=C\c2cc(C)n(-c3ccccc3F)c2C)C(=O)N1C	48	-1	-1	30	50*	16	-68	30
CC(=O)NC1C(=O)N(CCc2ccccc2)c2ccc(Br)cc21 (stereo not drawn)	15	-7	5	-3	15	4	/	/
CCc1ccccc1NC(=O)CN1CCN(C(=O)CNC(=O)Cc2cccc3ccccc23)CC1	9	-7	3	6	19	12	/	/
COc1ccc(-n2ncc3c(N(C)C4CCCCC4)ncnc32)cc1	79*	-1	63*	79*	89*	79*	74*	94*
Cc1ccc(C2=[N+]([O-])C3(CCCCC3=O)N(O)C2(C)C)cc1 (stereo not drawn)	-2	-2	78*	4	80*	8	-6	-7

Bioassay records from PubChem BioAssay.
